Bioassay records: PubChem BioAssay, National Center for Advancing Translational Sciences (NCATS)
This is a sample that favours compounds with a hit; in the whole collection about 21% have one here.
Shiga inhibitor – inhibitors of Shiga toxin in Vero cells. Vero cells, Shiga toxin protein synthesis inhibition reporter. inhibition, % at 38.7 µM. 290,000 compounds, 9.2% hits; in the data active = inhibition mostly above about 28%, no sharp cut-off; inactive = mostly below about 43%; also: 0% is about no effect
Pf growth 96h – inhibits malaria parasite growth, 96 h. 320,000 compounds, 6.9% hits. P. falciparum luciferase reporter growth, 96 h. Potency, µM (titrated, usually from 28.7 µM), for the others: at the top dose activity change, negative = inhibition, actives largely listed as inhibitors; also: potency is read from the fitted curve at half-maximal effect; % is scaled to controls: 0 for no effect and ±100 for the full control effect
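Parasite growth measured via integrated firefly luciferase reporter in P. falciparum. Infected erythrocytes at 2% hematocrit, 0.05% parasitemia final were treated 96 hours at 37 C under 5% CO2, and luminescence was read.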
CHX counter – counter-screen hit for Shiga toxin inhibitors, cycloheximide; 300,000 compounds, 12% hits; max response, %; cell reporter, cycloheximide protein synthesis inhibition counterscreen; in the data active = max response mostly above about 13%, no sharp cut-off; inactive = mostly below about 14%; also: read at 38.3 µM for the half of the compounds with a filed dose; 0% is about no effect
NS1 function inh – blocks influenza NS1 protein function; 270,000 compounds, 0.4% hits; Potency, µM (doses to about 46.1 µM), inactives show top-dose activity, positive = more growth; AID 2326; calls by dose curve; also: potency is read from the fitted curve at half-maximal effect; actives are rising curves; nearly all actives have a fitted effect of over 50% in size
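Compounds were scored for reversing the slow growth caused by influenza A NS1 in S. cerevisiae, measured by optical density at 600 nm. Assay medium contained 2% galactose at pH 6.0; NS1-free yeast of the same strain were the positive control.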
Pf growth 48h – P. falciparum growth inhibition at 48 hours (one generation); P. falciparum luciferase growth in erythrocytes, 48 h; Potency, µM (highest dose often 28.7 µM), inactives show at the highest dose activity change, negative = inhibition, actives largely listed as inhibitors; 310,000 compounds, 5.9% hits; also: potency is read from the fitted curve at half-maximal effect; % is scaled to controls: 0 for no effect and ±100 for the full control effect
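Compounds are pin-transferred into medium, infected erythrocytes (2% hematocrit, 0.1% parasitemia final) are added, and plates sit one parasite generation at 37 C in 5% CO2. Detection reagent is then added and luminescence measured.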
Starred values were filed as active, the others as inactive; i = inactive; ? = inconclusive; . = not tested or not shown; [ ] = dose if it differs, or a comment. Unless noted, calls follow the shape of the dose curve; as a rule, active = well fitted inhibition curve with a large enough effect; inconclusive = small, poorly fitted or top-dose-only effect, or another doubt; inactive = no such curve, though single readings can be large or run the other way.

SMILES	Shiga inhibitor	Pf growth 96h	CHX counter	NS1 function inh	Pf growth 48h
COc1ccc(-c2nncnn2)cc1	22	6.6µM*	16	-33%	?
O=C(/C=C/c1ccc2c(c1)OCO2)c1cccnc1	29	5%	22*	-9%	6%
CN(C)CCCNC(=O)c1cc(C(=O)c2ccc(F)cc2)c[nH]1	-9	32%	-3	.	i
O=C(OCCN1CCCCC1)c1ccccc1Cl	37	.	29*	-5%	3%
Cc1cc(Nc2cccc(Cl)c2C)n2ncnc2n1	0	21%	-4	-11%	8%
O=C(NCCCCc1ccccc1)Nc1ccc(F)cc1	31*	?	11	-78%	?
CC(C)Cc1csc(NC(=O)c2ccc(F)cc2)c1C(=O)O	56*	0%	40*	-30%	-2%
O=S(=O)(c1ccccc1)N1CC1c1ccccc1 (stereo not given)	38*	11%	47*	8%	17%
CCOc1cc2[nH]c(=S)n(CCCN3CCOCC3)c(=O)c2cc1OCC	-13	?	-4	2%	?
COc1ccc(/C(N)=N/OC(=O)Cc2ccc(OC)c(OC)c2)cc1	26	?	18	-64%	?
CCOc1ccc(C2CC(c3ccccc3C)n3nc(N)nc3N2)cc1 (stereo not given)	10	?	5	?	-28%
O=C(O)COc1ccc(/C=N/NC(=O)C(O)(c2ccccc2)c2ccccc2)cc1	-3	23%	-3	2%	7%[0.00184 µM]
CCN(CC)C(=O)c1cc2c(=O)c3cc(Cl)ccc3oc2nc1C	14	3%	14	?	52%
Cc1onc(-c2ccccc2)c1C(=O)Nc1nnc(C(C)(C)C)s1	-3	4%	-2	5%	40%
CCOC(=O)c1[nH]c2ccc(OCC)cc2c1NC(=O)CN1CCCC(C)C1 (stereo not given)	8	?	13	-6%	?
Cc1ccc(C(=O)N2CCC3(CC2)Oc2ccc(Cl)cc2C(=O)C32CC(c3cccnc3)=NO2)s1 (stereo not given)	-3	13µM*	-4	6%	?
Cc1csc2nc(O)c(C(=O)NC3CCCCC3)c(=O)n12	.	5.9µM*	.	.	12µM*
Cc1cccc(N2CCN(C(=O)CSc3nc4ccccc4nc3N3CC(C)OC(C)C3)CC2)c1C (stereo not given)	-9	?	-1	26%	?
COc1cccc(OCc2cc(C(=O)N(C)CCC3CCCCO3)no2)c1 (stereo not given)	152*	?	75*	-20%	7%
O=S(=O)(c1ccc(F)cc1)N1CCN(c2ncccn2)CC1	-1	4%	-2	-66%	2.1µM*
COc1cc2c3c(c1OC)C1(C=CC(=O)C=C1)CC3N(C(=O)c1ccccc1)CC2 (stereo not given)	9	?	-1	-1%	?
COc1ccc2c(c1)CN([C@H](C)[C@@H]1CC[C@@H]3[C@H]4CC[C@H]5C[C@@H](O)CC[C@@]5(C)[C@H]4CC[C@]31C)CO2	.	.	.	-31%	.
COc1ccc(CCNC(=O)CCc2nnc(Cc3ccc4c(c3)OCO4)o2)c(OC)c1	-7	0%	-2	-5%	-5%
CSc1ccc(S(=O)(=O)Nc2c(C)n(C)n(-c3ccccc3)c2=O)cc1	-3	4%	-4	16%	19%
Cc1c(CCC(=O)N2CCC[C@H]2C(=O)O)c(=O)oc2c(C)c3oc4c(c3cc12)CCCC4	5	-20%	8.5*	29%	72%
SMILES	Shiga inhibitor	Pf growth 96h	CHX counter	NS1 function inh	Pf growth 48h
CCCc1nn2c(=O)cc(CSCC(=O)Nc3nnc(CC)s3)nc2s1	-17	10µM*	3	-5%	-16%
Cc1cc(=O)[nH]c(N/N=C/c2ccc(Br)s2)n1	29	?	27*	-6%	9%
COc1ccc(-c2cn3cccnc3n2)cc1NC(=O)c1ccc(Br)o1	5	10µM*	12	-46%	-9%
CCCCCCn1c(N2CCN(c3ccccc3)CC2)nc2c1c(=O)[nH]c(=O)n2C	6	15µM*	5	-53%	8.3µM*
O=c1c2c(nc3c(-c4ccc(Cl)cc4)c[nH]n13)CCC2	13	-13%	-1	.	10µM*
CSCC[C@@H](C(=O)NCCCCCCCCCCC(=O)N1CCNCC1)n1cc(CCO)nn1	.	61%	.	.	?
Cn1c(=O)n(Cc2ccc(F)cc2)c(=O)c2c1nc1n2CCCN1C1CCCCC1	15	78%	-4	-36%	?
Cc1ccc2[nH]c3c(=O)n(CCN4CCOCC4)cnc3c2c1	61*	57%	39*	4%	68%
NNc1nc2c(F)cc(F)cc2s1	82*	36%	70*	-10%	63%
CC(C)(C)c1csc(NC(=O)Nc2ccccc2)n1	72*	19%	51*	.	13%
N/C(=N\OC(=O)c1ccc([N+](=O)[O-])cc1)c1cccnc1	117*	-18%	14*	-8%	81%
Cc1cccc(NC(=O)CCN2CCOCC2)c1	-3	.	2	-5%	10%
O=C1NC(c2ccccc2)C(C(=O)c2cccs2)C(O)(C(F)(F)F)N1 (stereo not given)	25	-12%	10	-2%	-5%
CCSc1nc(N)c2c3c(sc2n1)CCC3	61*	12%	21*	-2%	17%
COc1ccc(-c2nc3c(c(=O)[nH]c(=O)n3Cc3ccccc3)n2CCO)cc1	-18	24%	12	12%	-5%
Cc1cccc(CN2C(=O)NC(c3ccccc3)(c3ccccc3)C2=O)c1	-3	?	-1	-30%	10µM*
Cc1cc2oc(C(=O)N(Cc3ccco3)C3CCS(=O)(=O)C3)cc(=O)c2cc1Cl (stereo not given)	12	-16%	-1	-8%	-12%
COc1cc([N+](=O)[O-])cc(/C=N/NC(=O)CSc2nnc(-c3ccccc3)n2C)c1O	-3	18%	-3	4%	7%
COc1ccc(Nc2cc(C)nc(N)n2)cc1	37*	?	20*	-54%	?
Cc1ccc(-c2c(C(=O)O)c3ccccc3[nH]c2=O)cc1	-9	54%	-6	2%	3%
COc1ccccc1[C@@H]1C(c2cccc(C)c2)=NN(c2ccccc2)[C@H]1C(=O)N1CCOC1=O	3	10µM*	1	?	13µM*
CCCC[C@H](NC(C)=O)C(=O)N[C@@H](CCC(=O)O)C(=O)N[C@@H](Cc1cnc[nH]1)C(=O)N[C@H](Cc1ccccc1)C(=O)N[C@@H](CCCN=C(N)N)C(=O)N[C@H](Cc1c[nH]c2ccccc12)C(=O)NCC(N)=O	-7	.	-7	.	.
CC(C)n1cnnc1SCC(=O)Nc1cccc(S(=O)(=O)N(C)c2ccccc2)c1	-6	?	0	-4%	125%
COc1ccc([C@H]2C(C#N)=C([S-])N[C@](C)(O)[C@@H]2[n+]2ccccc2)cc1	2	?	-2	8%	?
COc1cccc(CN2CCNC(=O)C2CC(=O)N(Cc2cnn(C)c2)C(C)C)c1 (stereo not given)	-8	7%	-2	-2%	8%
SMILES	Shiga inhibitor	Pf growth 96h	CHX counter	NS1 function inh	Pf growth 48h
CCOC(=O)c1c(C)[nH]c(N=Nc2cccc(C)c2)c1C	130*	.	64*	9%	-56%
CCOc1cc(CNc2ccc3c(c2)OCCO3)cc(Br)c1OCC	67*	2.1µM*	28*	13%	1.9µM*
Cc1cccc(C(=O)Nc2nsc(N)n2)c1	.	42%	.	.	4%
CCc1ccc2nc(NC(=O)c3cc(C)on3)sc2c1	95*	-11%	54*	-58%	38%
N=c1c2c(n(Cc3ccc(F)cc3)c3c1CCC3)CCCC2	-2	15%	2	.	?
CC1=C(C(=O)OC2CCCCC2)C(c2cccnc2)n2nnnc2N1 (stereo not given)	-7	2%	-1	?	13%
O=S(=O)(/C=C/c1ccccc1)N1CCOCC1	-3	40%	-1	-6%	6%
